Bioassay records deposited in PubChem BioAssay by National Center for Advancing Translational Sciences (NCATS).
KDM5B inhibitor: blocks human KDM5B histone demethylase activity; KDM5B demethylase, FDH-coupled NADH fluorescence (FDH is formaldehyde dehydrogenase); Potency, µM (top dose mostly 57.7 µM), most hits filed as inhibitors; 220,000 tested, 2.6% active; AID 1347165; active = well fitted inhibition curve with a large enough effect; also: nearly all actives have a fitted effect of over 70% in size
Target sequence (Q9UGL1 whole entry, looked up): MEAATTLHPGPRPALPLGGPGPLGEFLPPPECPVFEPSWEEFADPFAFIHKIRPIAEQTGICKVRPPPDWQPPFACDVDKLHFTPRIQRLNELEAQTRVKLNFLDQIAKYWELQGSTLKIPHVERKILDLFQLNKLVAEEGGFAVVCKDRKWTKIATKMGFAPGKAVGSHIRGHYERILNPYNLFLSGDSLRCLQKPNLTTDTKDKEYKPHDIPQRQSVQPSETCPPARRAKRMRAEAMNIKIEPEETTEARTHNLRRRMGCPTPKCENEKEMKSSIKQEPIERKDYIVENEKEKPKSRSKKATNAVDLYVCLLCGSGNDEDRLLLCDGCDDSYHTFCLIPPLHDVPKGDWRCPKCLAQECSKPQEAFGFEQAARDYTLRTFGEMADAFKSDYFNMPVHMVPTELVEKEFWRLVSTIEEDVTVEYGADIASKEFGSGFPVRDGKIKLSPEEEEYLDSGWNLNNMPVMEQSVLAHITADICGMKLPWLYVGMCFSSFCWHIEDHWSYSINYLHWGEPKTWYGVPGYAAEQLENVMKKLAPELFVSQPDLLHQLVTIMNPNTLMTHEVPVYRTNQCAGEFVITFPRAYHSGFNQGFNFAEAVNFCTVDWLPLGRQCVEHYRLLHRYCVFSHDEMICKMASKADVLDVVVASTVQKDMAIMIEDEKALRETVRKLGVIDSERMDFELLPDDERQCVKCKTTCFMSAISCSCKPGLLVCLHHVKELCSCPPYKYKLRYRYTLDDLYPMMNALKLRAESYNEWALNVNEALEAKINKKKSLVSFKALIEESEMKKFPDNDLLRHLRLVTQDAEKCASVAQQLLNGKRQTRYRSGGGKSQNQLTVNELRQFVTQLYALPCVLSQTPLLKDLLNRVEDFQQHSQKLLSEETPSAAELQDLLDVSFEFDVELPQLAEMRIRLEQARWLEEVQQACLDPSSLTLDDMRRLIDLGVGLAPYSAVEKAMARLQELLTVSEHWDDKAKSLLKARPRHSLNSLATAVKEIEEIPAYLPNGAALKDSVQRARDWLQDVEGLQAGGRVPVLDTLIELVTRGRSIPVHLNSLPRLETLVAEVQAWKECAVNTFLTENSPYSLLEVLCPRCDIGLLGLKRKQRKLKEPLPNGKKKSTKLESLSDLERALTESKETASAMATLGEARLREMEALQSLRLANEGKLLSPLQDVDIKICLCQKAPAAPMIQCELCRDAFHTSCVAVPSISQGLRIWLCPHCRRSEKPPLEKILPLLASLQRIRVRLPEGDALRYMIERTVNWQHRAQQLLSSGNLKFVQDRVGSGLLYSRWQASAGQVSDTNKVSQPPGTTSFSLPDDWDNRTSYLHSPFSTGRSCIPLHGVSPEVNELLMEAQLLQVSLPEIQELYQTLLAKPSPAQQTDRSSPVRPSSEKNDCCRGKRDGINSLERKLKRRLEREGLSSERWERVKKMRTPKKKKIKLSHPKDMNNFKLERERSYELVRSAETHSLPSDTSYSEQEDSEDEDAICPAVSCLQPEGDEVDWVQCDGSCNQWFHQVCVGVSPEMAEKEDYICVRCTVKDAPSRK
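Here, H3K4me3 peptide (12.5 µM in substrate mix) is demethylated by KDM5BΔAP, 200 nM final, after 10 min compound exposure. Formaldehyde product is coupled through FDH (0.25 U/mL in mix) to NADH fluorescence; 30-min ΔRFU feeds dose-response curves.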
Large screens that a line does not name were inactive. Only a selection was taken, and hits are over-represented in it overall.

CN(C)C[C@@H]1CN(S(C)(=O)=O)C[C@H]1NC(=O)c1ccccc1C(F)(F)F	none
Cc1cc(Cl)nc2c(C)c(Cl)ccc12	none
Cc1cc(Cn2cc3c4c(cccc42)[C@H](CC(C)C)N[C@H](C(=O)NCc2ccc(C)o2)C3)no1	none
CN1CCN(c2ccc3ncc(Nc4ccc(F)cc4)n3n2)CC1	none
COc1ccc(S(=O)(=O)N2CCCC2)cc1-c1nc(C(C)C)no1	none
O=C(O)/C=C/c1cc(Cl)c(OCc2ccccc2)c(Cl)c1	none
O=S(=O)(c1ccc(Sc2nnnn2C2CC2)nc1)N1CCCCC1	none
O=C(NCCc1ccc(Cl)cc1)c1cc(-c2ccc(Cl)cc2Cl)c2cccn2n1	none
CN(C)C[C@@H]1CN(c2ncccn2)C[C@H]1NC(=O)c1ccc(Cl)cc1	KDM5B inhibitor 28.2µM
CCCn1nc(C(=O)N2CCCCCC2)c2ccccc2c1=O	none
c1ccc(-c2cc3c(ccn3Cc3ccncc3)c(N3CCOCC3)n2)cc1	KDM5B inhibitor 7.9µM
Fc1ccc(-c2ccc3ncc(Nc4ccncc4)n3n2)cc1	none
CN1CCC(Cn2ccc3c(N4CCOCC4)nc(-c4cccc(N[S+](C)(=O)[O-])c4)cc32)CC1	none
COc1ccc(C(=O)N[C@H](c2cccs2)C2CC(O)C2)c(F)c1F (stereo not given in full)	none
Cc1nc(C2CC2)ncc1C(=O)N1CCN(C)C2(CCNC(=O)CC2)C1 (stereo not given)	none
Cc1cn2nc(C(=O)N3CCC(NC(=O)c4ccc(F)cc4)CC3)cc2c(=O)[nH]1	none
O=C(N[C@H](Cc1ccccn1)C1CC(O)C1)c1cccc2c1NCCC2 (stereo not given in full)	KDM5B inhibitor 31.6µM
Cc1ccc(-c2nnn(CC(O)COc3ccc(C)cc3C)n2)cc1 (stereo not given)	none
COCCn1c(C)nnc1-c1cc(-c2cccc(CO)c2)ccn1	none
O=C(Nc1cc(F)cc(F)c1)c1cnc(-c2ccc(F)cc2)nc1-c1ccncc1	none
COC(=O)CC(N)c1ccccc1 (stereo not given)	none
COc1ccccc1CN1CCc2nc(C(=O)Nc3ccc(Cl)cc3)oc2CC1	KDM5B inhibitor 35µM
O=C(Nc1ccccc1C(F)(F)F)Nc1c(N2CCCC2)c2ccccc2oc1=O	none
CCOc1ccccc1CNC(=O)c1cc(-c2ccc(OC)cc2)nc2ccc(C(C)C)cc12	none
COc1ccc(C2CC(=O)Nc3nc(N)sc32)cc1OC (stereo not given)	none
CN(C)CC(=O)N1CCC2(C1)CN(C)c1ccc(C(=O)NCc3ccccc3)cc12 (stereo not given)	KDM5B inhibitor 35.5µM
Cc1nc(CNC(=O)N(C)Cc2ccc3c(c2)OCO3)cs1	none
COc1ccc(NC(=O)c2ccc3c(c2)NC(C)(COc2ccccc2)CO3)cn1 (stereo not given)	KDM5B inhibitor 31.6µM
COCCNC(=O)c1ccc(OC2CCN(S(C)(=O)=O)CC2)c(Cl)c1	none
CC(=O)N1CC2(CCCCN2C(=O)CCC(=O)O)Cc2ccccc21 (stereo not given)	none
COc1cccc(Nc2cc3c(cn2)CN(C(C)=O)CCN3)c1	none
Cc1ccc(NC(=O)N2Cc3[nH]cnc3C[C@H]2c2nc(-c3ccc(C)cc3)no2)cc1	none
O=C1CC(c2cc3c(cc2Br)OCO3)c2cc3c(cc2N1)OCCO3 (stereo not given)	none
COCCn1cnnc1SCC(=O)c1c[nH]c2ccccc12	none
Cc1cc(C)n(CCC(=O)N[C@@H]2CCOC[C@H]2OCC2CCC2)c(=O)n1	none
Cc1cc(C)n2nc(C(=O)N3CCN4C(=O)CN(C)C(=O)C4C3)cc2n1 (stereo not given)	KDM5B inhibitor 28µM
COc1cc(OC)cc(-c2onc(C)c2C(=O)NCc2cccc(Cl)c2)c1	none
COc1ccc(C)cc1NC(=O)N1CCCC2(C1)Nc1cccnc1NC2=NC1CCCC1 (stereo not given)	KDM5B inhibitor 28.2µM
COC(=O)CNC(=O)c1cc(-c2ccc(Cl)nc2)nc2c1cnn2C	KDM5B inhibitor 79µM
CCn1cnnc1-c1cccc(NS(=O)(=O)c2cccc(F)c2)c1	none
CCCCCCOc1ccc(C(=O)O)cc1Br	none
O=C(CCc1nc2ccccc2[nH]c1=O)N1CCN(CCn2cncn2)CC1	KDM5B inhibitor 17.8µM
NC(=O)Cc1c[nH]c2ncc(-c3cccc(CO)c3)cc12	KDM5B inhibitor 31.6µM
O=C(COc1ccccc1Cl)Nc1cccc2cccnc12	none
Cc1nn2c(c1-c1ccccc1-c1ccccc1)N(Cc1cccc(O)c1)CCC2	KDM5B inhibitor 28µM
COc1nc2cc(C)ccc2cc1-c1noc(-c2cccs2)n1	none
Cc1ccsc1C(=O)NC1CCc2nn(CC3CC3)c(=O)n2CC1 (stereo not given)	none
COc1ccc(CCc2nc3nccc(-c4ccc(OC)c(OC)c4)n3n2)cc1	KDM5B inhibitor 28.2µM
